Pf Dd2 inh: qHTS Primary assay for Inhibitors of Plasmodium falciparum Dd2 growth in vitro; 120,000 compounds, 4.3% hits; AID 1347417, 2020; Potency, µM (top dose mostly 28.9 µM), for the others: top-dose activity, negative = inhibition, hits mostly inhibitors; P. falciparum Dd2 growth, SYBR Green, 72 h; active means well fitted inhibition curve with a large enough effect;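 further: plate controls were DMSO vehicle for no effect and reference drug for full effect; nearly all actives have a fitted effect of over 65% in size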
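Readout: SYBR Green fluorescence, 485 nm excitation, 535 nm emission, after ~16 h lysis at 37C. Before that, Dd2-infected red cells (2.5% hematocrit) grew 72 h with compound, 29 uM top final concentration.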
* hit, by the source's call; i = inactive; [ ] = dose if it differs, or a comment. This is one part of a sample in which hits are shown more often than they occur. Potency means the concentration at half of the fitted maximal effect.

SMILES | Pf Dd2 inh
Cc1ccc2oc(=O)c3cnn(CC(=O)N4CCN(c5ccccc5)CC4)c3c2c1 | 22%[5.79 µM]
Cc1ccccc1OCC(=O)Nc1ccc2nc(SCCOc3ccccc3)sc2c1 | -10%
COc1ccc(N2CCN(C(=O)CCc3conc3-c3ccc(F)cc3)CC2)cc1 | i
O=C(NC1CC(=O)N(c2ccc(Cl)cc2)C1)c1ccc(S(=O)(=O)N2CCOCC2)cc1 (stereo unspecified) | i
Cc1cccc(OCCc2noc(C3CCN(C(=O)NC(C)(C)C)C3)n2)c1 (stereo unspecified) | -23%
COc1cc(CN2CCN(c3ncnc4[nH]ccc34)CC2CCO)cc(OC)c1 (stereo unspecified) | -8%
CCCOc1cccc(C2c3c(oc4ccc(F)cc4c3=O)C(=O)N2CCCN2CCOCC2)c1 (stereo unspecified) | 6.3µM*
Cc1ccc(C2c3cc(OCc4nc(C(=O)NCC(C)C)co4)ccc3CCN2C(=O)C2CC2)cc1 (stereo unspecified) | -15%
CN1CCN(C(=O)Cc2c[nH]c3ncc(-c4ccc(F)c(Cl)c4)cc23)CC1 | 11µM*
CCCNC(=O)N[C@@H]1C[C@H](Cn2cc(CN(C)C)nn2)[C@@H](O)[C@H]1O | 17%[44.1 µM]
Cn1c([C@H]2CCN(S(=O)(=O)c3cccc4cccnc34)C2)nc2ccccc21 | -7%[44.1 µM]
CCc1nc2c(c(-c3ccc(O)cc3)n1)CN(Cc1ccnn1C)CC2 | 5%
O=C(c1cccc(Cl)c1)N1CCN(c2nc3ncccc3o2)CC1 | i
OCc1cccc(-c2ccc3ncc(Nc4ccccc4F)n3n2)c1 | -6%[44.1 µM]
C[S+](=O)([O-])N1CCC(Cn2ccc3c(N4CCOCC4)nc(-c4ccncc4)cc32)CC1 | i
O=C(C1CCCC1)N1CC2(CCN(Cc3cccnc3)C2)Cc2ccccc21 (stereo unspecified) | 6.3µM*
CC(=O)N1CC2(Cc3ccccc31)CN(C(=O)NC1CCCC1)C2 | 4%[44.1 µM]
COc1cc2c(cc1OCc1ccccc1)N(C(=O)c1ccccc1OC)CC21CCN(C)CC1 | 4µM*
CCC1(N2CCN(C(=O)COc3cccc(Cl)c3)CC2)CCN(S(C)(=O)=O)C1 (stereo unspecified) | i
CC[C@H]1CN(C(=O)Nc2cccc(C(F)(F)F)c2)CC[C@H]1CC(=O)NCc1ccc(OC)c(OC)c1 | 7%
CC1=NS(=O)(=O)N(Cc2ccccc2)C=C1C(=O)OCc1noc(-c2cccc(C)c2)n1 | 5%
O=C(COc1ccc(F)cc1)N1CCCCC1c1nc(CCOCC2CCCC2)no1 (stereo unspecified) | -12%
CCOc1ccc(CCNC(=O)C2CCN(Cc3nc(-c4ccc(OC)c(OC)c4)oc3C)CC2)cc1OCC | i
CCOC(=O)c1cc(-c2ccccc2)n(CC(=O)Nc2ccc(CC)cc2)c1C | i
O=C(Cc1c[nH]c2ncc(-c3cccc(Cl)c3)cc12)NCc1cccnc1 | 4.5µM*
SMILES | Pf Dd2 inh
O=C1CCN(C(=O)c2ccsc2)CCCOCCN1 | 23%
Nc1cccc(-c2cn(C[C@H]3CC4CCN3C[C@@H]4C(=O)Nc3ccccc3)nn2)c1 (stereo partly specified) | 7.9µM*
CCN(CC)C1CCOC2(CCN(C(=O)C(C)C)CC2)C1 (stereo unspecified) | -2%
Cc1cc2ncc(C(=O)N3CCC4(CC(=O)NC4=O)C3)c(=O)n2[nH]1 (stereo unspecified) | 0%
CCOC(=O)c1ccc2c(c1)N(Cc1cc(C)ccc1C)C(=O)c1ccccc1S2(=O)=O | i
Cc1ccc(OCC(O)Cn2c(=N)n(CCN3CCCCC3)c3ccccc32)cc1 (stereo unspecified) | 2.8µM*
COCc1nc2nc(-c3ccccc3)c(-c3ccccc3OC)cc2n1C | -6%[44.1 µM]
COC[C@H]1CCCN1[C@@H]1[C@H](O)[C@H](CO)O[C@@H]1CNS(=O)(=O)c1cccs1 | -13%
CCCc1noc(-c2ccn3c(CNC(=O)c4ccco4)nnc3c2)n1 | i
C#C[C@H]1CN2CC[C@H]1C[C@@H]2CNS(=O)(=O)c1cccc(F)c1 | 8.9µM*
OCC1(CCCc2ccccc2)CCN(Cc2cccn2-c2nccs2)CC1 | 10µM*
COc1cccc([S+](=O)([O-])N2CCC3(CC2)NC(=O)c2ccccc2O3)c1 | i
COc1ccccc1-c1cc2nc(C)c(CCC(=O)Nc3cc(C)ccc3C)c(C)n2n1 | -15%
CC(=O)c1ccc(NC(=O)O[C@@H]2CO[C@H]3[C@@H]2OC[C@@H]3NC(=O)c2ccccc2)cc1 | -11%[44.1 µM]
Cc1noc2c(NC3CCC(O)CC3)cc(-c3cccs3)nc12 (stereo unspecified) | -20%[44.1 µM]
Cc1ccccc1Cn1c(CN2CCC(C(=O)NCc3ccc(Cl)cc3)CC2)cc2ccccc21 | 15%
COc1ccc(CN2Cc3[nH]cnc3C[C@H]2c2nc(Cc3ccccc3)no2)cc1 | -24%[44.1 µM]
O=C(c1ccc2c(c1)OCO2)N1C2CCC1CN(Cc1cccnc1)C2 | 0%
O=C(CCc1cc2n(n1)CCCNC2)Nc1ccc2c(c1)OCCO2 | -1%
O=C(NCc1cccnc1)C1CC(=O)N(c2n[nH]c3ccccc23)C1 (stereo unspecified) | 7%
O=S(=O)(NC[C@H]1C[C@@H]2CCN1C[C@@H]2CN1CCc2ccccc21)c1ccc(Cl)cc1 | -15%
CCOc1ccc(NCc2cccn2-c2nnc(N3CCC(C(=O)NCCc4ccc(OCC)c(OCC)c4)CC3)s2)cc1 | 6.3µM*
Cc1ccccc1C(=O)N1CCC(CCC(=O)NCCC(C)C)CC1 | -7%
CCOc1ccccc1C1NC(=O)N(CC(=O)Nc2ccc(F)cc2F)C2=C1C(=O)OC2 (stereo unspecified) | i
O=C1Nc2ccc(-c3cccs3)cc2C(=O)N2CC[C@H](NS(=O)(=O)c3ccc(Cl)cc3)C[C@@H]12 | -4%
SMILES | Pf Dd2 inh
CCCN(C)C(=O)c1cn2cc(-c3cccc(Cl)c3)n(CC=C(C)C)c(=O)c2n1 | 13µM*
COc1ccc(/C=C/C(=O)Nc2ccc3nc(N4CCCCC4)cc(C)c3c2)cc1OC | 4µM*
O=C(CN1CCCCCC1)N1CC(Oc2ccccc2-c2nc(C3CC3)no2)C1 | 11µM*
COc1ccc(-c2nc(C)nc3c2CCN([S+](=O)([O-])c2ccccc2)CC3)cc1 | i
CCC(CC)c1cc([C@H]2CN3CC[C@H]2C[C@@H]3CNC(=O)c2cccs2)nc(-c2ccncc2)n1 | 0.25µM*
Cc1ccc(C(=O)N2CCC(Oc3ccc(C(=O)N(C)C)cn3)CC2)cc1F | 29%
Cc1ccc(F)cc1S(=O)(=O)N1C[C@@H](C)[C@@](C)(O)C1 | -10%
COc1cc(N2CCC(CO)(Cc3ccccc3C(F)(F)F)CC2)ncn1 | -17%
CCOc1ccc(-c2nnc(SCC(=O)c3ccccc3)n2-c2ccccc2)cc1 | 21%
COC(=O)N1CCCCC(NC(=O)CCCc2nc(-c3ccccc3C)no2)C1 (stereo unspecified) | -19%
CCNc1nc2c(c(=O)[nH]c(=O)n2C)n1CC(O)COc1ccc(Cl)cc1Cl (stereo unspecified) | -13%
COc1cc(OC)cc(-c2cc3nc(C)c(CCC(=O)NCc4ccccc4)c(C)n3n2)c1 | -12%
Cc1cc(C(=O)N2CCC(C(=O)N3CCCCCCNC(=O)CC3)CC2)n(C)n1 | 6%
CN(Cc1ccc(F)cc1)S(C)(=O)=O | 7%[44.1 µM]
CS(=O)(=O)c1ccc(OCC2(CNC(=O)c3cccc(F)c3)C[C@@H](O)[C@@H](O)C2)cc1 (stereo partly specified) | 5%
O=C(CC1CCCCN(Cc2ccccc2)C1=O)NCc1cccnc1 (stereo unspecified) | -13%
CN(c1ccccc1)c1cc(=O)c2ccnc(N3CCN(c4ccccn4)CC3)c2o1 | 13µM*
Cc1cn2nnc(C(=O)N3CCC(C(=O)NCc4cccc(Cl)c4)CC3)c2c(=O)[nH]1 | 4.5µM*
